# Measured values taken from PubChem BioAssay AID720565 (National Center for Advancing Translational Sciences (NCATS), 2013).
# Inconclusive results are not listed. Values without a mark were called inactive. Calls of active or inactive are those of the source. The call rests on the fitted dose curve; in most records, active means well fitted activation curve with a large enough effect; inconclusive means small, poorly fitted or top-dose-only effect; inactive means no such curve, though single readings can be large or run the other way.
# Test: qHTS for small molecules that induce genotoxicity in ELG1 expressing cells: Confirmatory Assay for Cherry-picked Compounds; further: nearly all actives have a fitted effect of over 35% in size; on activation: % of control where 0% means no effect
# Details: ELG1-luciferase reporter cells, luminescence, 16 h; series mostly up to 46.1 µM; activation: at the top concentration
# In short: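 Cells carrying the ELG1-luciferase reporter were exposed to compound for 16 hr at 37 C, 5% CO2, at 2,000 cells per well. Rise in luciferase activity, read with ONE-Glo after 30 min at room temperature, indicates genotoxic stress.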
# Potency means the concentration at half of the fitted maximal effect.
SMILES,Potency,activation [%]
Cc1ccnc(NC(=S)N2CCN(c3ccc(N)cc3)CC2)c1,14.1 µM (active),–
O=C(COc1ccccc1F)Nc1ccc(-c2nc3ccccc3s2)cc1,5 µM (active),–
CC(=O)N1CCc2cc(Br)cc(S(=O)(=O)CCC(=O)Nc3c(C)n(C)n(-c4ccccc4)c3=O)c21,–,-3.98
O=C(CSc1nc2ccccc2o1)Nc1ccccc1N1CCCCCC1,–,-14.9
C[C@@H]1CC2[C@@H]3CCC4=CC(=O)C=C[C@]4(C)[C@@]3(F)[C@@H](O)C[C@]2(C)[C@@]1(O)C(=O)NCCCCCCOC[C@H]1O[C@@H](n2cnc3cc(Cl)c(Cl)cc32)[C@@H]2OC(C)(C)O[C@@H]21 (stereo partly specified),2.29 µM (active),–
COc1cccc(/C=C/C(=O)OCC(=O)c2ccccc2)c1OC,3.53 µM (active),–
Cn1cccc1C(=O)Nc1ccc(N2CCOCC2)cc1,7.05 µM (active),–
COc1cc(C)c2c(=O)cc(-c3ccccc3)oc2c1,6.28 µM (active),–
ICC[n+]1csc2ccccc21,14.1 µM (active),–
COc1ccc(C2CC(c3c(O)cc(C)oc3=O)=NCCS2)c(OC)c1 (stereo unspecified),11.2 µM (active),–
Cc1ccccc1NC(=O)CSc1nc2ccccc2o1,–,23.9
COc1ccc2c(C)cc(SCC(=O)N3CCOCC3)nc2c1,–,-2.8
CCC1CCCCN1CCCNC(=O)c1ccc2nc(N3CCC(C)CC3)sc2c1 (stereo unspecified),0.0706 µM (active),–
CN(C)c1ccc(C=Nc2cncc3ccccc23)cc1,0.889 µM (active),–
O=c1c2ccccc2oc2ccc(-c3ccc4cc[nH]c4c3)cc12,1.26 µM (active),–
COc1ccc(-c2coc3cc(O)cc(O)c3c2=O)cc1,9.96 µM (active),–
COc1ccc(/C=C/C(=O)O/N=C(\N)c2ccccn2)cc1OC,14.1 µM (active),–
COc1ccc([C@H]2Cc3cc(O)cc(O)c3C(=O)O2)cc1O,11.2 µM (active),–
O=C(Nn1c(SCc2ccc([N+](=O)[O-])cc2)nc2ccccc2c1=O)c1ccc(F)cc1,5 µM (active),–
O=C(NC1CCCC1)c1cc(-c2cccs2)on1,15.8 µM (active),–
Oc1cc2cc(-c3csc(-c4ccc(F)cc4)n3)cc3c2n1CCC3,6.28 µM (active),–
